Laboratory results from PubChem BioAssay (NCI).
About 83,000 compounds went through this panel and 20% of them were active in at least one assay; those are over-represented in the sample as a whole.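 For each line, cells grew in 96-well plates with the test compound present at a single concentration for 48 hours.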 A number with no mark means an inactive call. Calls of active or inactive are those of the source. How the source made its calls: active means growth percent below 10; inactive means the rest.

System: OVCAR-8 ovarian
Test: NCI-60 one-dose screen, 48 h (100 = growth as untreated, 0 = no growth, -100 = all killed)
Settings: 10 µM

| SMILES | growth |
| --- | --- |
| COc1ccc(-c2nc(-c3nc4ccc(Cl)cc4[nH]3)c3ccccn23)cc1 | -27.1% (active) |
| O=C(O)c1ccc(P(=O)(O)O)c([N+](=O)[O-])c1 | 98% |
| COc1ccc2c(c1)N(CCO)C1=C(C(=O)OC1)C2c1ccc(OC)c(OC)c1 (centres undefined) | 48.7% |
| CC(=O)O[C@]1(C)CC[C@H]2[C@H](CNCCc3ccc(Cl)cc3)C(=O)O[C@@H]2C2=C(C)C(=O)C[C@H]21 | 93.1% |
| COc1ccc(Cl)cc1-n1nnc(-c2nc3ccccc3[nH]2)c1N | 82.4% |
| O=C1/C(=C\c2ccc(F)cc2)CN(C(=O)c2ccccc2)C/C1=C\c1ccc(F)cc1 | 3.54% (active) |
| CCC(=O)N1C/C(=C/c2ccc(Cl)cc2)C(=O)/C(=C/c2ccc(Cl)cc2)C1 | 1.63% (active) |
| COc1cc(C2CC(c3ccc(Nc4ccnc5cc(Cl)ccc45)cc3)=NN2c2ccc(Cl)cc2)cc(OC)c1OC (centres undefined) | 53.8% |
| COc1cc(NC(=O)CCSc2nc3ccc(C)cc3c(=O)n2Cc2ccccc2)cc(OC)c1OC | 29.9% |
| COc1cc(Nc2ncnc(Nc3ccc4c(n3)NC(=O)C(C)(C)O4)n2)cc(OC)c1OC | 24.1% |
| C[C@@H]1C=C2C(=O)O[C@@H]3CC[C@H](C1)[C@]23O | 78.3% |
| N#CCCN1C/C(=C/c2ccc(Cl)cc2)C(=O)/C(=C/c2ccc(Cl)cc2)C1 | -22% (active) |
| Cc1[nH]nc2c1C(c1cnn(C)c1)C(C#N)=C(N)O2 (centres undefined) | 99.8% |
| O=C(Nc1nc2ccc(F)cc2s1)c1cc(-c2ccc(F)cc2)n2nc(-c3ccccc3)cc2n1 | 38.6% |
| COc1ccc(-c2nc(-c3nc4cc(Cl)c(Cl)cc4[nH]3)c3ccccn23)cc1 | 31.6% |
| Cc1ccc(CC#N)cc1C | 78.3% |
| O=C1/C(=C\c2ccc(Cl)cc2)CN(C(=S)Nc2ccccc2)C/C1=C\c1ccc(Cl)cc1 | -5.17% (active) |
| C#Cc1ccc(-n2c(/C=C/c3ccc4ccccc4n3)nc3ncccc3c2=O)cc1 | -16.4% (active) |
| N#CCCN1C/C(=C/c2ccccc2)C(=O)/C(=C/c2ccccc2)C1 | 0.855% (active) |
| CCC(=O)N1C/C(=C/c2ccc(OC)cc2)C(=O)/C(=C/c2ccc(OC)cc2)C1 | 10.7% |

| SMILES | growth |
| --- | --- |
| Cc1ccc(C)c(C(O)(c2cc(C)ccc2C)C2(O)CCCCC2)c1 | 97.5% |
| O=C1/C(=C\c2ccc(F)cc2)CN(C(=O)c2ccc([N+](=O)[O-])cc2)C/C1=C\c1ccc(F)cc1 | 19.5% |
| CC(=O)OCc1cc(-c2nc3ccccc3[nH]c2=O)nn1-c1ccc(Cl)cc1 | 95.4% |
| O=C1/C(=C\c2ccc(Cl)cc2)CN(C(=O)c2ccccc2)C/C1=C\c1ccc(Cl)cc1 | 4.04% (active) |
| CC(C)(C)c1cc(Br)cc(C(C)(C)C)c1O | 103% |
| C#Cc1ccc(-n2c(/C=C/c3ccc(C(F)(F)F)cc3)nc3ncccc3c2=O)cc1 | 17.2% |
| CC/C(=C(/c1ccc(OCCN(C)C)cc1)c1ccc(OC(=O)CCCCC(=O)c2c(C)[nH]c(/C=C3\N=C(c4ccc[nH]4)C=C3OC)c2C)cc1)c1ccccc1 | 72.5% |
| CSc1nn(-c2ccccc2)c2ncnc(Oc3ccccc3)c12 | 99% |
| COc1cc(/C=C\c2cc(OC)c(OC)c(OC)c2)cc(NS(=O)(=O)c2ccc(Cl)cc2)c1OC | 17.1% |
| COc1ccc(/C=C2/CN(CCC#N)C/C(=C\c3ccc(OC)cc3)C2=O)cc1 | 1.11% (active) |
| c1ccc(CP(Cc2ccccc2)c2ccccc2)cc1 | 94.8% |
| COc1ccc(-c2nc(-c3nc4cc(Cl)c(F)cc4[nH]3)c3ccccn23)cc1 | 40.5% |
| Cc1nc2ccccc2c(N)c1-c1cc(C)c2c(C)nc3ccccc3c2n1 | -29.4% (active) |
| CC1(C)CCC(=NNC(N)=S)CC1 | 100% |
| Nc1nc(Nc2ccccc2)n[nH]1 | 98.1% |
| CCOC(=O)N1C/C(=C/c2ccc(OC)cc2)C(=O)/C(=C/c2ccc(OC)cc2)C1 | 19.6% |
| CC(=O)n1c(-c2ccc(Cl)c(Cl)c2)cn(-c2ccc(Cl)cc2)c1=O | 20.8% |
| N=C(N)c1ccc(-c2ccc(-c3ccco3)o2)cc1 | 76.2% |
| COc1ccc(/C=C/C(C)=N/OCC(=O)O)cc1 | 105% |
